Where “and” joins values, the source holds several entries; their conditions need not be identical. Equal entries are not always repeated. Screen size: about 5,500 compounds; about 2,000 (36%) were called active. About 18% were inconclusive and are not listed. Rule as the data show it: active = normalized growth mostly below about 0.91 (no sharp cut-off); inconclusive = no clear call, values can overlap the other calls; inactive = mostly above about 0.92. The list shows a part of the results.
Assay: chemical genetic growth profiling, strain panel (AID 1159580);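 also: tested at 20 µM; growth read once vehicle control cultures reached saturation at 30 °C; 1 = growth at the plate median or of vehicle wells; lower values mean less growth of the strain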
Settings: S. cerevisiae deletion strains, growth OD

Measured: normalized growth

COc1ccc2c(c1)OCc1c-2oc2cc(OC)ccc12
0.542 (active) and 0.952 (inactive): locus YJL095W, strain BCK1, stronger effect = lower value
inactive: locus YBR021W, strain FUR4, stronger effect = lower value 0.946 | locus YBR171W, strain sec66, stronger effect = lower value 0.973 | locus YBR229C, strain ROT2, stronger effect = lower value 0.997 | locus YCL029C, strain bik1, stronger effect = lower value 1 | locus YCL069W, strain vba3, stronger effect = lower value 0.945 | locus YCR088W, strain abp1, stronger effect = lower value 0.945 | locus YDL005C, strain med2, stronger effect = lower value 1.02 | locus YDL035C, strain GPR1, stronger effect = lower value 0.955 | locus YDL040C, strain nat1, stronger effect = lower value 0.988 | locus YDL101C, strain DUN1, stronger effect = lower value 0.915 | locus YDL134C, strain PPH21, stronger effect = lower value 0.908 | locus YDL185W, strain tfp1, stronger effect = lower value 1.05 | locus YDL192W, strain arf1, stronger effect = lower value 1.01 | locus YDR001C, strain nth1, stronger effect = lower value 0.989 | locus YDR069C, strain doa4, stronger effect = lower value 0.959 | locus YDR101C, strain arx1, stronger effect = lower value 0.997 | locus YDR150W, strain NUM1, stronger effect = lower value 0.991 | locus YDR162C, strain NBP2, stronger effect = lower value 0.872 | locus YDR195W, strain ref2 1.08 | locus YDR318W, strain mcm21, stronger effect = lower value 0.988 | locus YDR334W, strain swr1, stronger effect = lower value 1.01 | locus YDR388W, stronger effect = lower value 1 | locus YDR502C, strain sam2, stronger effect = lower value 0.985 | locus YEL037C, strain rad23, stronger effect = lower value 0.986 | locus YER110C, stronger effect = lower value 0.995 | locus YER155C, strain BEM2, stronger effect = lower value 0.941 | locus YFR010W, strain ubp6, stronger effect = lower value 0.942 | locus YGL078C, strain dbp3, stronger effect = lower value 1.03 | locus YGL086W, strain mad1, stronger effect = lower value 0.947 | locus YGL167C, strain pmr1, stronger effect = lower value 0.977 | locus YGL227W, strain vid30, stronger effect = lower value 0.935 | locus YGR078C, strain PAC10, stronger effect = lower value 0.943 | locus YGR135W, strain pre9, stronger effect = lower value 1.01 | locus YGR252W, strain gcn5, stronger effect = lower value 0.967 | locus YHR013C, strain ard1, stronger effect = lower value 0.975 | locus YHR030C, strain SLT2, stronger effect = lower value 0.966 | locus YHR079C, strain IRE1 (second series), stronger effect = lower value 1 | locus YHR079C, strain IRE1, stronger effect = lower value 0.951 | locus YHR094C, strain hxt1, stronger effect = lower value 1.02 | locus YHR200W, strain rpn10, stronger effect = lower value 1.01 | locus YIL073C, strain SPO22, stronger effect = lower value 1.18 | locus YIL125W, strain kgd1, stronger effect = lower value 0.996 | locus YIR030C, strain dcg1, stronger effect = lower value 1 | locus YJL092W, strain hpr5, stronger effect = lower value 0.943 | locus YJL115W, strain asf1, stronger effect = lower value 0.995 | locus YJL134W, strain LCB3, stronger effect = lower value 1.01 | locus YJL154C, strain vps35, stronger effect = lower value 1 | locus YJL168C, strain set2, stronger effect = lower value 1.01 | locus YJR043C, strain POL32, stronger effect = lower value 0.953 | locus YJR066W, strain TOR1, stronger effect = lower value 0.876
active: locus YAL021C, strain ccr4, stronger effect = lower value 0.901 | locus YAL026C, strain drs2, stronger effect = lower value 0.764 | locus YAL030W, strain snc1, stronger effect = lower value 0.919 | locus YBL061C, strain skt5, stronger effect = lower value 0.864 | locus YBR009C, strain hhf1, stronger effect = lower value 0.737 | locus YBR023C, strain chs3, stronger effect = lower value 0.862 | locus YBR231C, strain swc5, stronger effect = lower value 0.909 | locus YBR279W, strain paf1, stronger effect = lower value 0.894 | locus YCL011C, strain gbp2, stronger effect = lower value 0.792 | locus YCL016C, strain dcc1, stronger effect = lower value 0.858 | locus YDR137W, strain rgp1, stronger effect = lower value 0.415 | locus YDR159W, strain sac3, stronger effect = lower value 0.724 | locus YDR297W, strain sur2, stronger effect = lower value 0.894 | locus YDR335W, strain msn5, stronger effect = lower value 0.857 | locus YDR392W, strain spt3, stronger effect = lower value 0.162 | locus YEL003W, strain gim4, stronger effect = lower value 0.806 | locus YEL061C, strain CIN8 (second series), stronger effect = lower value 0.777 | locus YEL061C, strain CIN8, stronger effect = lower value 0.666 | locus YER015W, strain faa2, stronger effect = lower value 0.9 | locus YER016W, strain bim1, stronger effect = lower value 0.87 | locus YER111C, strain swi4, stronger effect = lower value 0.84 | locus YER155C, strain BEM2 (second series), stronger effect = lower value 0.505 | locus YGL173C, strain kem1, stronger effect = lower value 0.851 | locus YGL240W, strain doc1, stronger effect = lower value 0.756 | locus YGL248W, strain PDE1, stronger effect = lower value 0.84 | locus YGL253W, strain hxk2, stronger effect = lower value 0.866 | locus YHR027C, strain rpn1, stronger effect = lower value 0.916 | locus YHR129C, strain ARP1, stronger effect = lower value 0.779 | locus YHR142W, strain chs7, stronger effect = lower value 0.659 | locus YIL066C, strain RNR3, stronger effect = lower value 0.745 | locus YJL095W, strain BCK1 (second series), stronger effect = lower value 0.761 | locus YJL129C, strain trk1, stronger effect = lower value 0.839 | locus YJL164C, strain tpk1, stronger effect = lower value 0.79 | locus YJL166W, strain qcr8, stronger effect = lower value 0.779

Source: PubChem BioAssay AID1159580 (chemical genetic matrix, 2015)
